NR0B1 inh = NR0B1 (DAX1) inhibition; HEK293 Gal4-DAX1 luciferase reporter, luminescence; inhibition, % at 6.75 µM; P51843; actives 0.99% (n = 340,000);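 active means inhibition above the mean over all tested compounds plus 3 SD, cut at about 4.2% in these data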;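 further: inhibition shows as a rise in luminescence from relieved DAX1 repression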
FXN GAA850 act = frataxin GAA850 promoter activation | HEK293 lucGAA850 FXN promoter luciferase reporter, 24 h; percent of 10 µM SAHA response | activation, % at 6 µM | actives 0.56% (n = 360,000) | AID 540364;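 active means activation above the average of all compounds screened plus 3 SD, cutoff fixed separately per campaign, cut at about 7.5% in these data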
AHR act = activates the human aryl hydrocarbon receptor; P35869; actives 2.5% (n = 320,000); activation, % at 5 µM; AID 2796; AHR-responsive luciferase reporter cells, luminescence; in the data active means activation above about 47%
Target sequence (P35869 whole entry, looked up): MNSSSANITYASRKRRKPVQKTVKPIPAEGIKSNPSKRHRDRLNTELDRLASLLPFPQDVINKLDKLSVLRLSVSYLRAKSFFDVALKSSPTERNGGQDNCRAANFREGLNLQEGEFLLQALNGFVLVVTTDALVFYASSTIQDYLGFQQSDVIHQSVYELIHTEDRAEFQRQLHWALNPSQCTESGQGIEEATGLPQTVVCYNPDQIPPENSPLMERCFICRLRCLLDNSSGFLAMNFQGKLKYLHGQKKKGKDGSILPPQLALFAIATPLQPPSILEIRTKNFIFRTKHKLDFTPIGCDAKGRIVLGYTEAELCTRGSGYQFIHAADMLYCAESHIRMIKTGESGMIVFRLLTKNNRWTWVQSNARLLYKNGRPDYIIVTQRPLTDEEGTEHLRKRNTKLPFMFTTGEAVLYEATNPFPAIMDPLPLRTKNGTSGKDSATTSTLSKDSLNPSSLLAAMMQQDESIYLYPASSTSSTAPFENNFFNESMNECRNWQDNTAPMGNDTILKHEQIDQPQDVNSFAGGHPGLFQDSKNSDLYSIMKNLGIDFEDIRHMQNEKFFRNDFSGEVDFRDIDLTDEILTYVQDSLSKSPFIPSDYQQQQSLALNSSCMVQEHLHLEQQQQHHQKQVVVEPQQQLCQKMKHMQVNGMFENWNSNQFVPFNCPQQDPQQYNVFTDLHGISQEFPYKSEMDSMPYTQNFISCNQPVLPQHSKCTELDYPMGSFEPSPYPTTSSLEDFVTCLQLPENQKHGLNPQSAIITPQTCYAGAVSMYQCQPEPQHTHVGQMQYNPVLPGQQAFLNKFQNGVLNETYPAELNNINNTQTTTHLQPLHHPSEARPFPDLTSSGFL
HSF1 inhib = HSF1 inhibition; NIH3T3-HGL HSE-luciferase, MG132-induced, luminescence 8 h; active compounds read low; activity change, negative = inhibition, % at 7.5 µM (by protocol); actives 0.77% (n = 300,000); AID 2098;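 active means more than half of replicate wells show activity change below -50%, luminescence cut by over half; inconclusive means some wells, but at most half, below -50%; inactive means no replicate well below -50%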;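 further: luciferase reports HSF-1 transcriptional activity via heat shock element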
HSF1 activator = increases HSF-1 driven luciferase reporter signal | NIH3T3-HGL HSF-1 luciferase reporter, MG132, 8 h; 100% = twice DMSO control signal | activation, % at 9 µM | actives 1.7% (n = 300,000);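 active means mean replicate activation of at least 50% with a set share of replicates each reaching 50%; inconclusive means only one of those two conditions met; inactive means mean below 50% and too few replicates reaching it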
AHR act confirm = human AHR activation, confirmation | shares compounds with AHR act | human cells, AHR-responsive luciferase reporter, luminescence | activation, % at 9 µM | actives 87% (n = 2,300); in the data active means activation above about 49%;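 further: HepG2 hepatoma cells carrying a DRE-driven firefly luciferase reporter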
PXR counter = PXR activation, counter-screen for AHR activators. shares compounds with AHR act. AID 434939. cell-based PXR reporter, luciferase luminescence. activation, % at 11.6 µM. actives 88% (n = 2,300); in the data active means activation above about 11%;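 further: human hepatoma DPX-2 cells expressing full-length human PXR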
Numbers stand for hits; 0 = inactive; ? = inconclusive; - = not tested or not shown. Compounds with a hit are over-represented: about 5.4% of the library has one in this group of screens.

SMILES	NR0B1 inh	FXN GAA850 act	AHR act	HSF1 inhib	HSF1 activator	AHR act confirm	PXR counter
COC(=O)c1sccc1-c1ccc(C(=O)Nc2cccc(Cl)c2)o1	0	8.3	104	0	0	74	25
CC1CCCC(C)N1/N=C/C=C/c1ccccc1[N+](=O)[O-] (stereo unspecified)	0	0	84	0	?	109	67
CN(C)c1ccc(NC2=C(Cl)C(=O)c3ccccc3C2=O)cc1	0	0	135	0	0	76	13
CNc1sc(C(=O)c2ccccc2F)c(N)c1-c1nc2ccccc2s1	0	0	90	0	0	88	48
COc1ccc2[nH]c3c(N4CCN(Cc5ccc6c(c5)OCO6)CC4)ncnc3c2c1	0	0	0	0	0	-	-
COc1ccc(Br)cc1C(=O)Nc1ccccc1-c1ccccc1	0	0	82	0	0	76	13
COCCNC(=O)c1cc2c(-c3ccccc3F)nn(C)c2s1	0	0	98	0	0	122	24
Cc1[nH]c2ccccc2c1/C=C(\C#N)S(=O)(=O)c1ccccc1	0	0	0	0	0	-	-
CCc1ccc([C@@H]2C[C@H]3[C@@H](CN2S(=O)(=O)c2ccc(C)cc2)C(=O)C[C@@H](c2ccccc2F)N3S(=O)(=O)c2ccc(C)cc2)cc1	0	0	-	-	-	-	-
CCCc1ccc(-c2c(C)sc(N)c2C#N)cc1	0	0	97	0	0	104	13
Cc1ccc(-c2noc(-c3ccccc3C(=O)N3CCCC3)n2)cc1	0	0	0	0	0	-	-
c1coc(Cn2c(-c3ccco3)nc3ccccc32)c1	0	0	0	0	0	-	-
CCOC(CNC(=O)c1cccn2c(=O)c3cc(Cl)ccc3nc12)OCC	0	0	83	0	0	134	14
CCCC(=O)Nc1c2c(nc3ccccc13)N(c1ccccc1)CC2	0	0	108	0	0	98	23
COc1ccc(Oc2nc(-c3cccnc3)nc3ccccc23)cc1	0	0	0	0	0	-	-
COC(CNC(=O)CCc1c(C)nc2c(-c3ccccc3)c(C)nn2c1C)OC	0	0	0	0	0	-	-
Cc1ccc(-c2csc(-c3c[nH]c4ccccc34)n2)c(C)c1	0	0	106	0	0	115	24
CCCNC(=O)C1(C)CCN(Cc2cc(C(F)(F)F)ccc2Cl)C1 (stereo unspecified)	-	0	-	-	-	-	-
CCCCOc1ccccc1C(=O)NNC(=S)NC(=O)c1ccccc1[N+](=O)[O-]	0	0	0	0	0	-	-
c1ccc2c(c1)[nH]c1c(N3CCSCC3)ncnc12	0	0	0	-	-	-	-
CN(C)C(=O)c1nc2ccccc2s1	0	0	0	0	0	-	-
Cc1cc(C(C)(C)C)ccc1OC(=O)C1=CC=CN2CCS(=O)(=O)N=C12	0	0	-	-	-	-	-
COc1ccc(OC)c(S(=O)(=O)N2Cc3ccccc3CC2C(=O)Nc2nccs2)c1 (stereo unspecified)	0	0	84	-	-	60	135
C[C@H](NC(=O)[C@@H]1CSC2c3ccccc3C(=O)N21)C(=O)NCCc1ccc(F)cc1 (stereo partly specified)	0	0	96	0	0	104	55
CCOC(=O)C1CCN(C(=O)c2ccccc2)C(CC)C1=O (stereo unspecified)	0	0	-	-	-	-	-
SMILES	NR0B1 inh	FXN GAA850 act	AHR act	HSF1 inhib	HSF1 activator	AHR act confirm	PXR counter
COc1cc(C#Cc2c(-c3cncn3C)n(C)c3ccc(-c4ccc5cc[nH]c5c4)cc23)cc(OC)c1	0	0	106	-	-	82	23
Cc1cc(C)c(S(=O)(=O)Nc2ccc(C(=O)O)cc2)cc1S(=O)(=O)Nc1ccc(C(=O)O)cc1	0	0	0	0	0	-	-
Cc1ccc(/C=C/C(=O)c2ccccc(=O)c2O)c(C)c1	0	0	94	0	0	0	17
CCn1c(SCC(=O)NCC2CCCO2)nnc1-c1ccc(S(=O)(=O)N2CCN(C)CC2)cc1 (stereo unspecified)	0	0	0	0	0	-	-
NC(=O)CC[C@H](NC(=O)c1ccc(Cl)cc1)C(=O)NNC(=O)COc1cccc(Br)c1	0	0	0	-	-	-	-
COc1ccc(Cl)cc1Nc1nc(-c2sc(NC(=O)C(C)(C)C)nc2C)cs1	0	0	0	0	0	-	-
Cc1ccc(C(=O)NCC(=O)OCC(=O)c2cc(C)n(Cc3ccco3)c2C)cc1	0	0	0	0	0	-	-
O=C(N/N=C/c1sc(N2CCOCC2)nc1-c1ccccc1)c1ccc(O)cc1	0	0	95	0	?	49	11
Cc1ccc(-c2nnc(Cc3ccc(Cl)cc3)o2)cc1	0	0	0	0	0	-	-
O=C(NCCC1CCCCN1S(=O)(=O)c1ccccc1)C(=O)NC1CCCC1 (stereo unspecified)	0	0	0	0	0	-	-

Assay outcomes: PubChem BioAssay, several laboratories
